JMJD2A Tudor – blocks the human JMJD2A Tudor domain; hit rate 4.4% among 390,000; AlphaScreen JMJD2A-Tudor / H3K4me3 peptide binding; AID 504339; Potency, µM (doses to about 114 µM), hits mostly inhibitors; further: nearly all actives have a fitted effect of over 50% in size
L3MBTL1 inh – L3MBTL1 (human) inhibition; Q9Y468; hit rate 0.66% among 230,000; AID 485360; AlphaScreen L3MBTL1–H3K9me1 peptide binding; Potency, µM (doses to about 57.1 µM), actives largely listed as inhibitors; further: nearly all actives have a fitted effect of over 60% in size
Target sequence (Q9Y468 whole entry, looked up): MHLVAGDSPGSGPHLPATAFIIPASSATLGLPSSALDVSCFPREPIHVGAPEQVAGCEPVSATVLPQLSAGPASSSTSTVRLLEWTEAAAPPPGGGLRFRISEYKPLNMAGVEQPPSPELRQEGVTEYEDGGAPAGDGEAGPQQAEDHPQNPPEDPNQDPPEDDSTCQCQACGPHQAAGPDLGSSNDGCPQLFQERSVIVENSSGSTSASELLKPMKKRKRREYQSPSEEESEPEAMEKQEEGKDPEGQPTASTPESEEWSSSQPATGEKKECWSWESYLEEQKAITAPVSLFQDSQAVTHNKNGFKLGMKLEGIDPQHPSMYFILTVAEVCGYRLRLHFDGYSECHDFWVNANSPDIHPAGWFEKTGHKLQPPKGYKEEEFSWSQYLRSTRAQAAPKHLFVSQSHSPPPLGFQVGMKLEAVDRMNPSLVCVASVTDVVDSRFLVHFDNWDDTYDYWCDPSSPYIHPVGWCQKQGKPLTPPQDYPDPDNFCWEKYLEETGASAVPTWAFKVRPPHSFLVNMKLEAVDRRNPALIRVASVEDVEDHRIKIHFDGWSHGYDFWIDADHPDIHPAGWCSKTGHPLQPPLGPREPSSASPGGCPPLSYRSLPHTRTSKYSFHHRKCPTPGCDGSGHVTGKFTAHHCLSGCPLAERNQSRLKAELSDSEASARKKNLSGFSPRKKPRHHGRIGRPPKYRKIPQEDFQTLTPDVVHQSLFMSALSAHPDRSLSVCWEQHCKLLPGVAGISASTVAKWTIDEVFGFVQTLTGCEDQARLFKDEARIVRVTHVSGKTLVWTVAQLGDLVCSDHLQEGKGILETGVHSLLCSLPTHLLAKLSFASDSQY
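First, the protein-peptide complex forms for 30 min at room temperature (L3MBTL1 50 nM, biotinylated H3K9me1 peptide 75 nM). Next, compounds are pin-transferred and incubated 30 min. Finally, AlphaScreen beads are added and read after 30 min.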
G9a inh-1 – blocks human histone lysine methyltransferase G9a; Q96KQ7; G9a H3K9 monomethylation, AlphaScreen, 2 h; Potency, µM (doses to about 102 µM), most hits filed as inhibitors; hit rate 8.8% among 350,000; AID 504332; further: nearly all actives have a fitted effect of over 75% in size
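Methyltransferase reactions run at room temperature for 2 h (20 nM enzyme, 500 nM biotin-H3K9 peptide, 20 uM SAM) after a 15 min compound preincubation; product detected by AlphaScreen beads and anti-H3K9me1 antibody.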
Sfp inh – blocks B. subtilis Sfp PPTase activity. Potency, µM, hits mostly inhibitors. hit rate 3.5% among 310,000. Q9F4F7. Biochemical Sfp PPTase activity, qHTS;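 further: the enzyme is Sfp with the accession as filed and its product quenches rhodamine fluorescence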
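With Hepes-Na pH 7.6 buffer containing 10 mM MgCl2, Sfp (15 nM) modified BHQ-2-YbbR (12.5 uM) using rhodamine-CoA (5 uM). Two reads 30 minutes apart at 525/598 nm yielded each well's rate.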
BAZ2B inh – inhibitors of human BAZ2B bromodomain | Potency, µM (titrated, usually from 114 µM), most hits filed as inhibitors | Q9UIF8 | hit rate 4.4% among 360,000 | AlphaScreen BAZ2B-H3K14Ac peptide displacement | AID 504333; further: nearly all actives have a fitted effect of over 60% in size
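Protein-peptide AlphaScreen: BAZ2B 50 nM, b-H3K14Ac 50 nM, 1x PBS pH 7.4 + 0.01% Tween-20. Preincubation 30 min RT; cpd 30 min RT (top 110 uM); beads 20 min RT, light-protected.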
HP1b binding inh – blocks HP1-beta chromodomain binding to methylated histone tails; Potency, µM (highest dose often 114 µM), usual class: inhibitors; P83916; AlphaScreen HP1-beta / biotin-H3K9me3 peptide binding; hit rate 0.56% among 390,000; further: nearly all actives have a fitted effect of over 70% in size
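Compound inhibition of the preformed complex between 50 nM HP1-beta and 50 nM biotinylated H3K9me3 peptide was read by AlphaScreen. Buffer was PBS pH 7.4 with 0.01% Tween-20. Incubations ran 30 min at room temperature, with 10 ug/mL donor/acceptor beads.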
JMJD2E confirm – JMJD2E (human) demethylase inhibition, confirmation | Recombinant JMJD2E, FDH-coupled NADH fluorescence (FDH is formaldehyde dehydrogenase) | Potency, µM (series often up to 56.8 µM), usual class: inhibitors | hit rate 93% among 140 | shares compounds with JMJD2A Tudor
FDH inh – counter-screen for JMJD2E inhibitors: Pseudomonas putida formaldehyde dehydrogenase. hit rate 10% among 140. FDH enzyme assay, NADH fluorescence kinetic. AID 2680. shares compounds with JMJD2A Tudor. Potency, µM (titrated, usually from 56.7 µM), actives largely listed as inhibitors
G9a inh-2 – confirmation of human histone methyltransferase G9a inhibitors | shares compounds with JMJD2A Tudor | G9a H3K9 monomethylation, AlphaScreen, 2 h | Potency, µM, most hits filed as inhibitors | hit rate 89% among 370 | AID 588344; further: nearly all actives have a fitted effect of over 65% in size
RGS4 confirm – inhibits human RGS4, hit validation; AID 602388; Potency, µM, hits mostly inhibitors; RGS4 GAP activity, Transcreener GDP fluorescence polarization; hit rate 80% among 25; shares compounds with JMJD2A Tudor
Hits are given with their value; i = inactive; ? = inconclusive; nt = no result shown; [ ] = dose if it differs, or a comment. In the library only some 12% were active in any assay of this set; here they are far more common. The call rests on the fitted dose curve; in most records, active means well fitted curve in the direction sought with a large enough effect; inconclusive means small, poorly fitted or top-dose-only effect, or another doubt; inactive means no such curve, though single readings can be large; an effect the other way counts as inactive or inconclusive.

SMILES	JMJD2A Tudor	L3MBTL1 inh	G9a inh-1	Sfp inh	BAZ2B inh	HP1b binding inh	G9a inh-2	others
COc1ccc(NCc2nnc(SCC(=O)c3ccc(OC)cc3)n2C)cc1	56µM	nt	?	i	i	i	11
FC(F)(F)Oc1ccc(NC(=S)Nc2ccc(OC(F)(F)F)cc2)cc1	i	nt	nt	?	?	i	nt
C=CCNCCCCOc1ccc(OCC)cc1	i	nt	i[12.7 µM]	i	i	i	nt
O=S(=O)(NN1CCOCC1)c1ccc(Br)cc1	i	nt	0.4µM	i	i	i	1.6
CCCn1cnc2cc(NCc3ccc(OC)cc3OC)ccc21	?	nt	2.8µM	nt	40µM	i	5.8
CN1CCN(c2nc(-c3ccc4c(c3)OCO4)nc3ccccc23)CC1	nt	nt	i[0.501 µM]	i	nt	nt	nt
CCCCOc1ccc(-c2c(C#N)c(N)[nH]c(=S)c2C#N)cc1	?	i	i[12.7 µM]	i	?	i	nt
COc1ccc(N2CCC(CNC(=O)Nc3ccc(Cl)cc3)C2)cc1 (stereo not drawn)	?	i	0.71µM	i	i	?	0.5
Cc1cccc(N=Cc2cc3c(cc2[N+](=O)[O-])OCO3)c1	i	i	i[0.501 µM]	i	?	?	nt
COc1ccc(NC(=O)Cn2c(=O)n(-c3ccc(C)cc3)c(=O)c3c2c2cc(C)ccc2n3C)cc1	i	nt	i	nt	i	i	nt
Fc1ccc(-n2ncc3c(Nc4ccc(Oc5ccc(Cl)cc5)cc4)ncnc32)cc1	i	nt	i	nt	i	i	nt
O=C(c1cccnc1)N1CCN(Cc2ccc3c(c2)OCO3)CC1	6.3µM	nt	?	?	50µM	?	7.1
O=C(CSc1cccc[n+]1[O-])Nc1ccccc1Oc1ccccc1	50µM	i	2µM	40µM	i	?	2
CC(=O)N(C(C)=O)c1ncn(C)c1S(=O)(=O)Nc1ccccc1	i	nt	nt	nt	nt	i	nt
CN(C)C(=O)NC1c2ccccc2-c2ccccc21	i	nt	i	i	i	i	nt
Cc1cc2nn(-c3ccc(F)cc3)nc2cc1N	i	i	1µM	?	i	i	0.56
CCN(CC)c1ccc(NC(=O)COC(=O)c2ccc3ccccc3n2)cc1	?	nt	?	?	50µM	?	6.3
COc1ccc(OC)c(NC(=O)CSc2ccc(-c3cccs3)nn2)c1	?	nt	2.8µM	nt	i	i	10
Cc1ccc(NC(=O)C(C)C(=O)Nc2ccc(C)cc2)cc1	i	nt	i	i	nt	i	nt
CCOC(=O)c1noc2nc(C)n(CC(=O)Nc3cc(Cl)ccc3OC)c(=O)c12	i	nt	i	nt	i	i	nt
CCn1cnc2cc(NCc3cccc(OC)c3O)ccc21	i	nt	?	i	?	i	0.28
Cc1onc(-c2ccccc2)c1C(=O)Nc1nnc(COc2ccc(Cl)cc2)s1	?	i	?	7.1µM	i	?	0.8
Cc1ccc(-n2nc3ccc(N)cc3n2)cc1	i	nt	?	i	i	i	0.25
CN(C)c1ccc(NC(=O)C2(c3cccs3)CCOCC2)cc1	?	nt	2.8µM	nt	40µM	i	7.1
CC(=O)c1sc2nsc(SCCN3CCOCC3)c2c1N	6.3µM	i	0.79µM	8.9µM	i	79µM	2.5
SMILES	JMJD2A Tudor	L3MBTL1 inh	G9a inh-1	Sfp inh	BAZ2B inh	HP1b binding inh	G9a inh-2	others
CSc1ccc(CCNc2ncnc3onc(-c4ccc(Cl)cc4)c23)cc1	i	nt	i	nt	i	i	nt
O=C(Oc1ccccc1Cl)c1ccccc1	i	nt	nt	nt	nt	i	nt
CN(C)c1ccc(NC(=O)Nc2cccc(Cl)c2)cc1	?	?	1.1µM	i	40µM	i	1.4
CCOC(=O)C1CCN(Cc2ccc(O)c3ncccc23)CC1	10µM	28µM	4µM	i	4µM	i	nt	JMJD2E confirm=13µM;FDH inh=?
Cc1cccc(OCC(=O)N(C)CCc2ccccn2)c1	?	nt	?	i	35µM	?	10
COc1cc(/C=C/C(=O)O)cc(S(=O)(=O)Nc2ccc(F)cc2)c1OC	i	i	i	i	i	i	nt
Fc1cccc(Cl)c1CNc1ccc(N2CCCC2)cc1	20µM	?	1.8µM	?	13µM	25µM	5.6
COC(=O)c1c(Oc2ccc(OC)cc2)nnc(-c2ccccc2)c1-c1ccccc1	i	nt	i	nt	i	i	nt
CCN(CC)C(=O)C1CCN(Cc2cccc(OCc3ccccc3)c2)CC1	50µM	i	2.8µM	i	35µM	56µM	28
O=C1NC(=O)C(Cc2ccccc2)(c2cccnc2)N1 (stereo not drawn)	i	i	nt	i	i	i	nt
COc1ccccc1CNC(=O)CCCn1c(=O)c2cccn2c2ccccc21	i	nt	i	nt	i	i	nt
COc1ccc(N2CCC(CNC(=O)Nc3cccc(OC)c3)C2)cc1 (stereo not drawn)	40µM	nt	?	i	32µM	16µM	1.6
Cc1onc(-c2c(Cl)cccc2Cl)c1NC(=O)NNc1c(Cl)cncc1Cl	i	i	i	i	i	i	nt
CC(C(=O)NCc1ccccc1)N1CCN(c2ccc(F)cc2)CC1 (stereo not drawn)	i	nt	i[2.33 µM]	i	i	i	nt
O=C1c2ccccc2NC(c2ccco2)N1O (stereo not drawn)	i	i[11.4 µM]	?	i	i	i	nt
COc1ccc(-n2nc3cc(C)c(N)cc3n2)cc1Cl	56µM	i	0.71µM	79µM	79µM	i	0.5
CCN(CC)c1ccc(NC(=O)COC(=O)c2cccs2)cc1	?	nt	1.3µM	i	45µM	i	2.2
Cc1ccc(NC(=O)C2CCN(S(=O)(=O)c3ccc4c(c3)CCCC(=O)N4)CC2)c(Cl)c1	i	nt	i	nt	i	i	nt
COc1ccc(Cn2c(SCc3ccc(C(=O)NCc4ccccc4F)cc3)nc3cccnc32)cc1	i	nt	i	nt	i	i	nt
CCOC(=O)c1ccc(S(=O)(=O)N2CCN(Cc3cc4c(cc3O)OCO4)CC2)cc1	i	i	0.4µM	nt	i	i	0.89
COc1ccc(Br)cc1CNc1ccc(N2CCOCC2)cc1	40µM	nt	?	i	28µM	?	3.2
CCOC(=O)C1CCCN(C(=O)c2cc(-c3ccco3)nc3ccccc23)C1 (stereo not drawn)	14µM	3.5µM	nt	nt	nt	40µM	nt	RGS4 confirm=27
CCc1ccc(C2c3c(-c4ccccc4O)n[nH]c3C(=O)N2Cc2ccncc2)cc1 (stereo not drawn)	i	nt	i	nt	i	i	nt

Screening data from PubChem.
